D1 ag: Allosteric Agonists of the Human D1 Dopamine Receptor: qHTS | HEK293 T-REx D1 cells, calcium flux, agonist mode | activation, % at 2 µM | actives 1% (n = 360,000) | AID 504660, 2011
Target sequence (P21728 whole entry, looked up): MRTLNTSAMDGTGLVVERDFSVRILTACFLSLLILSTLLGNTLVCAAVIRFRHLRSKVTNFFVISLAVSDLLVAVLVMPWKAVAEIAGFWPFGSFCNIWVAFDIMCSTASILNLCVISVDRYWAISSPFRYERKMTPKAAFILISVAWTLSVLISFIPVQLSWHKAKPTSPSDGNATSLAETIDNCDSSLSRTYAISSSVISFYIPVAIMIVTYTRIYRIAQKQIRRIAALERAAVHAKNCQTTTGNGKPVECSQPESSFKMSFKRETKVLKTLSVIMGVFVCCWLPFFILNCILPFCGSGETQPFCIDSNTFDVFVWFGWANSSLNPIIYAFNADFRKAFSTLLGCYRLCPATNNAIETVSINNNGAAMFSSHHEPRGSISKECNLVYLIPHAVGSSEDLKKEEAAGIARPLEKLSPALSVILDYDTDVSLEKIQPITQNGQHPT
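Tetracycline-induced HEK293 TREx D1 cells, force-coupled to calcium signalling, were dye-loaded with a no-wash calcium kit. Compound was pin-added after a 10 s baseline. Fluorescence was read kinetically at 1 cycle/s for 180 s, with calcium rises flagged as agonism.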
TRHR PAM: qHTS for Small Molecule Agonists and Allosteric Enhancers of Human TRH Receptor: Primary Screen for Enhancers. Thyrotropin-releasing hormone receptor (Homo sapiens), P34981. TRHR cells, fluo-8 calcium fluorescence, EC20 TRH enhancement. enhancement, % at 2 µM. actives 0.66% (n = 360,000); in the data active = enhancement above about 30%
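TRHR-expressing cells loaded with fluo-8 calcium dye were read kinetically (ex 480/em 530) during compound addition, then stimulated with an EC20 of TRH (10 nM final). Enhancement of the Gq-mediated intracellular calcium response was scored.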
TRHR agonist: qHTS for Small Molecule Agonists and Allosteric Enhancers of Human TRH Receptor: Primary Screen for Agonists. Thyrotropin-releasing hormone receptor (Homo sapiens), P34981. TRHR cells, calcium flux fluo-8, FDSS agonist mode. activation, % at 2 µM. actives 0.18% (n = 360,000). AID 493084, 2011
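TRHR-expressing cells loaded with fluo-8 calcium dye; 23 nL library compound pin-transferred, kinetic FDSS fluorescence (Ex 480/Em 530) recorded about 180 s for agonist-induced calcium release, before a 10 nM TRH EC20 addition for potentiator mode.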
D1 antagonist: Antagonist of Human D 1 Dopamine Receptor: qHTS; D(1A) dopamine receptor (Homo sapiens), P21728; HEK293 TREx D1 cells, calcium flux, dopamine EC80; stronger effect = lower value; activity change, negative = inhibition, % at 10 µM; actives 3.2% (n = 360,000); AID 504652, 2011; in the data active = activity change below about -30%
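Tetracycline-induced HEK293 Trex D1 cells, force-coupled to calcium, dye-loaded; compounds added and read 180 s, then EC80 dopamine added and calcium flux tracked kinetically another 180 s.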
D1 potentiator: Potentiators of Human D1 Dopamine Receptor: qHTS; potentiation, % at 10 µM; HEK293 TREx D1 cells, calcium flux, dopamine EC20 potentiation; AID 504651, 2011; actives 0.036% (n = 360,000); D(1A) dopamine receptor (Homo sapiens), P21728; in the data active = potentiation above about 30%
Large screens that a line does not name were inactive. Rows were chosen to be rich in hits. Some 4.6% of all compounds tested hit in one or more screens of this group. Rule as the data show it, unless noted: active = activation above about 30%; inactive = the rest.

CCOc1cccc(NC(=O)C2CC(=O)N(C)C(=Nc3ccc(F)cc3)S2)c1 (stereo unspecified)	none
Cc1ccc(-n2nc3c(c2NC(=O)c2ccco2)CS(=O)(=O)C3)c(C)c1	none
CC(=O)c1cccc(NC(=S)NC(=O)Cc2ccc(Cl)cc2)c1	D1 ag 63.1
Cc1ccc(-n2c(CCc3ccccc3)n[nH]c2=S)cc1C	TRHR PAM 31
CC(=O)Nc1ccc(S(=O)(=O)NCCS(=O)(=O)N2CCN(c3ccccc3F)CC2)cc1	none
O=C1CN(S(=O)(=O)c2c(F)cccc2F)CCN1S(=O)(=O)c1ccc2c(c1)OCCO2	none
COc1ccccc1Cc1nc2ccccc2nc1SCC(=O)N1CCCCC1	none
Cc1nnc2n(c1=O)C(CS(=O)(=O)c1ccc3ccccc3c1)CS2 (stereo unspecified)	TRHR PAM 33
O=C(NC(Nc1nc2ccc([N+](=O)[O-])cc2s1)(C(F)(F)F)C(F)(F)F)c1cccnc1	D1 ag 36, D1 antagonist -35
Cc1ccc(OCC(=O)NNC(=S)NC(=O)C2CC2)c(C)c1	none
COc1ccc(CCNC(=O)c2cnc3sc(N4CCOCC4)nn3c2=O)cc1	none
CC(=O)c1ccc(NC(=O)CN2CCN(S(=O)(=O)c3ccc4ccccc4c3)CC2)cc1	D1 ag 35.0, D1 antagonist -35.3 (no result: D1 potentiator)
NS(=O)(=O)c1ccc(NC(=O)C2Cc3ccccc3N2C(=O)c2ccccc2)cc1 (stereo unspecified)	none
Cc1ccc(N2C(=O)CC(N3CCN(c4ccccn4)CC3)C2=O)cc1 (stereo unspecified)	none
Cc1ccc(COc2ccc3c(c2)OCO3)cc1	none
COc1ccc(NC(=O)Cn2c(=O)oc3cc(S(=O)(=O)NC4CCCC4)ccc32)cc1OC	none
CCOC(=O)c1cc2c(ccn2C)n1CC(=O)N1CCN(c2ccc(F)cc2)CC1	none
O=C(NNc1c([N+](=O)[O-])cc(C(F)(F)F)cc1[N+](=O)[O-])c1ccco1	D1 antagonist -36
COC(=O)CSC1=C(C#N)C(c2cccc(OC)c2)CC(=O)N1 (stereo unspecified)	D1 antagonist -42 (no result: D1 potentiator)
CCOC(=O)c1ccc(NC2=CC(c3ccc(O)c(OCC)c3)N(c3ccc(C(=O)OCC)cc3)C2=O)cc1 (stereo unspecified)	none
Cc1cccc(/C=N/n2c(C)nc3ccccc3c2=O)c1	none
CCc1ccc(/C=C2/Sc3ccccc3N(CC(=O)NCCCN3CCOCC3)C2=O)cc1	D1 antagonist -52
Cc1ccc(NC(=O)CSc2nc3ccc(NC(=O)COc4ccc(C)cc4)cc3s2)cc1	none
CCSc1ccccc1C(=O)N1CCN(c2nc3ccccc3s2)CC1	D1 ag 31 (no result: D1 antagonist)
CCC(=O)Oc1ccc2ccccc2c1CNC(=O)c1ccccc1	D1 antagonist -40
CCn1c(/C=C/c2ccc(O)c(O)c2)nc2ccccc2c1=O	TRHR PAM 34
COc1cc(-c2noc(-c3nnn(-c4ccc(Cl)cc4)c3C)n2)cc(OC)c1OC	D1 antagonist -33
CC(/C=N/NC(=O)Cc1cc(=O)[nH][nH]1)=C\c1ccccc1	D1 ag 57
CCOC(=O)Cn1cc(/C=C(/C#N)C(=O)NC(C)C)c2ccccc21	D1 antagonist -33.4
N=c1c2c(n(Cc3ccc(Cl)cc3)c3c1CCC3)CCC2	none
O=[N+]([O-])c1ccc(N/N=C/c2c[nH]c3ccccc23)c(S(=O)(=O)Nc2ccc(Cl)cc2)c1	D1 ag 45
COc1cccc(NC(=O)Cn2nnc(-c3nc(-c4ccccc4)no3)c2N)c1	none
O=C(c1ccccc1NS(=O)(=O)c1ccc(Br)cc1)N1CCOCC1	D1 antagonist -33
CC1CC(C)CN(CCOc2cccc(Cl)c2Cl)C1 (stereo unspecified)	D1 antagonist -35

Source: PubChem BioAssay
